According to PubChem BioAssay (EPA / NIEHS):
Several values for one entry are separate records, joined by “and”; a condition that tells them apart may be missing. Equal values may be shown once. Records with an inconclusive call do not appear. Some structures have more than one record in an assay (separate samples or runs), and their calls can disagree. Activity calls are given as the source filed them. How the source made its calls, unless noted: active means hit-call score of the fitted dose curve at least 0.9, where 1 is the maximum; inconclusive means response in the unintended direction; inactive means score below 0.9.

What was measured:
[1] = ATG_XTT_Cytotoxicity: Cytotoxicity Assessment in the Attagene TRANS-FACTORIAL HepG2 Assay (AID 2283584);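 on AC50: cells exposed to compound for 24 h before reading; active means loss of viability signal versus DMSO baseline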
Method in brief: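 Viability endpoint from XTT after 24 h chemical exposure of reporter-transfected human HepG2 liver cells; signal loss fitted relative to DMSO negative control.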

[2] = read-out: UDP glucuronosyltransferase (UGT1A1), UGT1A1 (gene 54658); experiment: LTEA_HepaRG_UGT1A1: Life Technologies and Expression Analysis (LTEA) Assay for UDP glucuronosyltransferase (UGT1A1) using HepaRG (AID 2283538; active means hit-call score of the fitted dose curve at least 0.9, where 1 is the maximum; inactive means score below 0.9); settings: mRNA level, 48 h; actives raise or lower the signal
Method in brief: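 Readout is UGT1A1 transcript level by qRT-PCR, normalized to three housekeeping genes, after 48 h chemical treatment of HepaRG cells. Concentrations ran from 100 uM down in half-log steps with 0.5% DMSO, and gain or loss relative to DMSO was fitted.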

[3] = read-out: UDP glucuronosyltransferase (UGT1A6), UGT1A6 (gene 54578); experiment: LTEA_HepaRG_UGT1A6: Life Technologies and Expression Analysis (LTEA) Assay for UDP glucuronosyltransferase (UGT1A6) using HepaRG (AID 2283539; active means hit-call score of the fitted dose curve at least 0.9, where 1 is the maximum; inactive means score below 0.9); settings: mRNA level, 48 h; actives raise or lower the signal
Method in brief: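 Expression was quantified by TaqMan qRT-PCR on Fluidigm arrays with ACTB/GAPDH/POLR2A normalization and bidirectional fitting against 0.5% DMSO. HepaRG cells (~100,000/well) were treated in duplicate for 48 h at eight half-log concentrations up to 100 uM in serum-free induction medium.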

[4] = read-out: X-box binding protein 1 (XBP1), XBP1 (gene 7494); experiment: LTEA_HepaRG_XBP1: Life Technologies and Expression Analysis (LTEA) Assay for X-box binding protein 1 (XBP1) using HepaRG (AID 2283540; active means hit-call score of the fitted dose curve at least 0.9, where 1 is the maximum; inactive means score below 0.9); settings: mRNA level, 48 h; actives raise or lower the signal
Method in brief: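 XBP1 transcript by qRT-PCR (housekeeping-normalized: ACTB, GAPDH, POLR2A) after 48 h chemical treatment of HepaRG cells, 8-point half-log series topping at 100 uM, vehicle 0.5% DMSO. Gain and loss of signal fitted relative to DMSO.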

[5] = LTEA_HepaRG_LDH_cytotoxicity: Cytotoxicity Assessment in the Life Technologies and Expression Analysis (LTEA) Assay (AID 2283563);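 on AC50: LDH activity released into spent culture medium as a marker of cell death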
Method in brief: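 LDH release into culture medium read after 48 h chemical treatment of HepaRG cells. Duplicate wells, eight-point half-log series topping at 100 uM, 0.5% DMSO vehicle and baseline.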

[6] = Tanguay_ZF_120hpf_MORT_legacy: (Legacy) Oregon State University Tanguay Lab 120 Hour Post-fertilization zebrafish Assay for Mortality (AID 2283633);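 on AC50: fitted as increase in binary mortality versus DMSO negative control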
Method in brief: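 Static waterborne exposure from 6 to 120 hpf at 28C of single dechorionated wild-type (5D) embryos per well, 0.64% DMSO final. Death recorded present/absent by brightfield at 24 and 120 hpf.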

[7] = Tanguay_ZF_120hpf_YSE_legacy: (Legacy) Oregon State University Tanguay Lab 120 Hour Post-fertilization zebrafish Assay for Yolk Sac Edema (AID 2283634);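 on AC50: actives raise the incidence of yolk sac edema above the DMSO baseline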
Method in brief: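 Presence or absence of yolk sac edema was recorded at 120 hpf in surviving larvae. These were wild-type Tropical 5D embryos, chorion removed at 4 hpf, held in static exposure at 28C from 6 hpf with 0.64% DMSO vehicle.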

[8] = Tanguay_ZF_120hpf_AXIS_legacy: (Legacy) Oregon State University Tanguay Lab 120 Hour Post-fertilization zebrafish Assay for Body Axis Malformation (AID 2283635);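 on AC50: potency for an increased fraction of larvae scored with body axis malformation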
Method in brief: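 Binary scoring of axis defects at 120 hpf under brightfield, fitted positive versus DMSO. Tropical 5D embryos, chorion removed by pronase at 4 hpf, were singly exposed in sealed, dark plates at 28C from 6 hpf; DMSO 0.64% final.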

[9] = Tanguay_ZF_120hpf_EYE_legacy: (Legacy) Oregon State University Tanguay Lab 120 Hour Post-fertilization zebrafish Assay for Eye Malformation (AID 2283636)
Method in brief: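 Read-out is binary presence or absence of eye malformation, scored by brightfield microscopy at 120 hpf. Single larvae were exposed from 6 hpf in embryo medium containing 0.64% DMSO, with DMSO as baseline.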

[10] = Tanguay_ZF_120hpf_SNOU_legacy: (Legacy) Oregon State University Tanguay Lab 120 Hour Post-fertilization zebrafish Assay for Snout Malformation (AID 2283637)
Method in brief: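 Snout malformation read as a yes/no call on brightfield images of 120 hpf larvae (Tropical 5D strain). Static exposure began at 6 hpf on dechorionated embryos in 0.64% DMSO, with gain of signal analysed versus DMSO controls.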

[11] = Tanguay_ZF_120hpf_JAW_legacy: (Legacy) Oregon State University Tanguay Lab 120 Hour Post-fertilization zebrafish Assay for Jaw Malformation (AID 2283638)
Method in brief: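 Binary jaw-malformation call at 120 hpf by brightfield microscopy. Embryos (Tropical 5D strain, chorion removed at 4 hpf) were dosed statically at 6 hpf, one per well, at 28C with 0.64% DMSO. Embryos that died were not scored.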

[12] = read-out: Cellular tumor antigen p53 (Homo sapiens) (UniProt P04637); experiment: LTEA_HepaRG_TP53: Life Technologies and Expression Analysis (LTEA) Assay for Tumor Protein P53 (TP53) using HepaRG (AID 2283537; active means hit-call score of the fitted dose curve at least 0.9, where 1 is the maximum; inactive means score below 0.9); settings: mRNA level, 48 h; actives raise or lower the signal
Method in brief: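 Differentiated HepaRG cells in serum-free induction medium exposed 48 h in duplicate to 8 half-log concentrations, top 100 uM, 0.5% DMSO. TP53 mRNA by TaqMan qRT-PCR (Fluidigm), normalized to ACTB, GAPDH, POLR2A; fitted bidirectionally versus DMSO.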

[13] = TOX21_p53_BLA_p2_viability: Viability Assessment in the Tox21 HCT-116 p53 Agonism Beta-lactamase Assay, Phase 2 (AID 2283591);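 further: compound exposure lasted 16 h at 37 °C; actives lower the ATP signal meaning cytotoxicity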
Method in brief: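 Cytotoxicity readout: CellTiter-Glo ATP luminescence, 30 min at room temperature, after the beta-lactamase read. Cells were HCT116 exposed 16 h at 37C to compounds pin-transferred at 217-fold dilution from DMSO stocks.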

[14] = biological target: Cellular tumor antigen p53 (Homo sapiens) (UniProt P04637); experiment: TOX21_p53_BLA_p2_ratio: Tox21 HCT-116 p53 Agonism Beta-lactamase Assay, Ratio, Phase 2 (AID 2283592)
Method in brief: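 Gain-of-signal p53 agonism was scored from the beta-lactamase FRET ratio (460/530 nm, 405 nm excitation) in HCT116 cells treated 16 h at 37C, 5% CO2, with DMSO serving as negative control and baseline.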

[15] = TOX21_p53_BLA_p3_viability: Viability Assessment in the Tox21 HCT-116 p53 Agonism Beta-lactamase Assay, Phase 3 (AID 2283593);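 further: cells exposed to compound for 16 h before reading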
Method in brief: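 Cellular ATP was quantified by CellTiter-Glo luminescence, read after 30 min at room temperature. Beforehand, HCT116 cells (4000/well) received compound 5 h post-seeding, 217-fold diluted from DMSO, then incubated 16 h at 37C.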

[16] = biological target: Cellular tumor antigen p53 (Homo sapiens) (UniProt P04637); experiment: TOX21_p53_BLA_p3_ratio: Tox21 HCT-116 p53 Agonism Beta-lactamase Assay, Ratio, Phase 3 (AID 2283596)
Method in brief: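 HCT116 p53-bla cells (4000/well) given compound in DMSO (217-fold dilution) after 5 h, incubated 16 h at 37C. CCF4-AM substrate 2 h at room temperature; 460/530 nm emission ratio, gain fitted against DMSO.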

[17] = TOX21_p53_BLA_p4_viability: Viability Assessment in the Tox21 HCT-116 p53 Agonism Beta-lactamase Assay, Phase 4 (AID 2283597);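 further: hits lower the luminescence signal meaning cytotoxicity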
Method in brief: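 Following a 16 h exposure at 37C, the treated HCT116 wells were first read for the FRET ratio. They were then lysed with CellTiter-Glo, and ATP luminescence was recorded after 30 min at room temperature.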

[18] = biological target: Cellular tumor antigen p53 (Homo sapiens) (UniProt P04637); experiment: TOX21_p53_BLA_p5_ratio: Tox21 HCT-116 p53 Agonism Beta-lactamase Assay, Ratio, Phase 5 (AID 2283599)
Method in brief: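 Beta-lactamase reporter ratio (blue 460 nm over green 530 nm, 405 nm excitation) after 2 h CCF4-AM loading, in HCT-116 cells exposed 16 h at 37 C to compounds pinned at 217-fold dilution. Increases relative to DMSO baseline scored.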

[19] = TOX21_p53_BLA_p5_viability: Viability Assessment in the Tox21 HCT-116 p53 Agonism Beta-lactamase Assay, Phase 5 (AID 2283600)
Method in brief: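 After the 460/530 nm beta-lactamase measurement, the wells received an ATP-detection luciferase reagent; signal was read 30 min later at RT. Compound treatment lasted 16 h on cells pre-incubated 5 h post-seeding.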

[20] = biological target: Cellular tumor antigen p53 (Homo sapiens) (UniProt P04637); experiment: TOX21_p53_BLA_p4_ratio: Tox21 HCT-116 p53 Agonism Beta-lactamase Assay, Ratio, Phase 4 (AID 2283601)
Method in brief: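 Signal is the blue/green (460nm/530nm) ratio of cleaved versus uncleaved CCF4-AM substrate, read after 2 h substrate loading. Cells were HCT116 carrying the p53-responsive beta-lactamase reporter, dosed 16 h at 37C, 5% CO2; CellTiter-Glo measured in parallel.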

Measured: AC50

Chain of Cellular tumor antigen p53 (Homo sapiens) (P04637 whole entry, looked up): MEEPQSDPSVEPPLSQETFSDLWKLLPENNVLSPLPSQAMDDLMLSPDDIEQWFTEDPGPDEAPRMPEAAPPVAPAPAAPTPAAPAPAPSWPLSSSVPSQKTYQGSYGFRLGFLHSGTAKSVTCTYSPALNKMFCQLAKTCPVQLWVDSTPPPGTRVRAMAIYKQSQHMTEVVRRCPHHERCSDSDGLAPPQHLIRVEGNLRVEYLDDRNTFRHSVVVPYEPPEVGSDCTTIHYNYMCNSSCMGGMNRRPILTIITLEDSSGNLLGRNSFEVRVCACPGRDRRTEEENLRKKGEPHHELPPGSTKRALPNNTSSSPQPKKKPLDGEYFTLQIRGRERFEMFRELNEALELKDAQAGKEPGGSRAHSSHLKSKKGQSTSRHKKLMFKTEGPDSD

COc1nn(C(=O)NS(=O)(=O)c2ccccc2OC(F)(F)F)c(=O)n1C
inactive: [1]

O=C/C(Cl)=C(/Cl)C(=O)O
inactive: [1]

O=S(=O)(C(Cl)(Cl)Cl)C(Cl)(Cl)Cl
active: [1] 36.7 µM

CCCCC(CC)COC(=O)Cl (configuration not stated)
inactive: [1]

Cc1ccc(OP(=O)(Oc2ccc(C)cc2C)Oc2ccc(C)cc2C)c(C)c1
inactive: [1]

OC(Cc1ccccc1Cl)(Cn1[nH]cnc1=S)C1(Cl)CC1 (configuration not stated)
inactive: [1]

Clc1cccc(Cl)c1
inactive: [2] | [3] | [4] | [5] | [6] | [7] | [8] | [9] | [10] | [11]

CCOCn1c(-c2ccc(Cl)cc2)c(C#N)c(Br)c1C(F)(F)F
inactive: [1]

Cc1cc(C)cc(C)c1
inactive: [2] | [3] | [4] | [5] | [1] | [6] | [7] | [8] | [9] | [10] | [11]

O=C(O)C1(c2ccc3c(c2)OC[C@H](Cc2ccc(-c4ccccc4)cc2)[C@H]3O)CCCC1
inactive: [2] | [3] | [4] | [6] | [7] | [8] | [9] | [10]
active: [5] 77.6 µM

CC[N+](CC)(CC)CC
inactive: [1]

O=C(O)COc1cc(Cl)c(Cl)cc1Cl
inactive: [1]

C[C@]12CC[C@@H](O)C[C@@H]1CC[C@@H]1[C@@H]2CC[C@]2(C)C(=O)CC[C@@H]12
inactive: [1]

NC(=O)CCl
inactive: [1]

CN(C)CCN(C)C
inactive: [1]

CCCCCCCCCCCCc1cccc(S(=O)(=O)O)c1
inactive: [3] | [4] | [5] | [6] | [7] | [8] | [9] | [11]
active: [2] 22.9 µM | [1] 139 µM

Fc1cccc(Cl)c1CCl
inactive: [1]

COc1ccccc1N
inactive: [2] | [3] | [4] | [5] | [1] | [6] | [7] | [8] | [9] | [10] | [11]

N#Cc1cccnc1
inactive: [2] | [3] | [4] | [5] | [1] | [6] | [7] | [8] | [9] | [10] | [11]

C[N+](C)(C)Cc1ccccc1
inactive: [1]

Clc1cccc(Cl)c1Cl
inactive: [2] | [3] | [4] | [5] | [6] | [7] | [8] | [9] | [10] | [11]

CC(C)(COCC1CO1)COCC1CO1 (configuration not stated)
inactive: [1]

CN(C)C(=S)S
inactive: [2] | [3] | [4] | [5] | [1] | [6] | [9] | [10] | [11]
active: [7] 8.26 µM | [8] 0.946 µM

C[As+](C)(C)CC(=O)[O-]
inactive: [1]

CC(C)O.CC(C)O.OCCN(CCO)CCO.OCCN(CCO)CCO.[Ti]
inactive: [2] | [3] | [4] | [1] | [6] | [8] | [10] | [11]

CC(C)(C)c1ccccc1O
active: [2] 4.14 µM
inactive: [3] | [4] | [5] | [1] | [6] | [7] | [8] | [9] | [10] | [11]

O=C(N[C@H]1CN2CCC1CC2)c1ccc2c(c1)OCCO2
inactive: [2] | [3] | [4] | [5] | [6] | [7] | [8] | [9] | [10] | [11]

CCOC(=O)c1ccccc1S(=O)(=O)NC(=O)Nc1nc(Cl)cc(OC)n1
inactive: [1]

Oc1cc(Cl)c(Cl)cc1Cl
inactive: [2] | [3] | [4] | [1] | [7] | [8] | [9] | [10] | [11]
active: [5] 84.8 µM | [6] 24.9 µM

C1CN2CCN1CC2
inactive: [1]

Nc1ccc(N)cc1
inactive: [1]

Oc1c(Cl)cc(Cl)cc1Cl
inactive: [2] | [3] | [4] | [7] | [8] | [9] | [10] | [11]
active: [12] 50 µM | [6] 24.9 µM

OCCN(CCO)CCO
inactive: [2] | [3] | [4] | [5] | [1] | [6] | [7] | [8] | [9] | [10] | [11]

CC(C)(c1ccc(O)c(-c2ccccc2)c1)c1ccc(O)c(-c2ccccc2)c1
active: [1] 22.2 µM

COCC(=O)N(c1c(C)cccc1C)[C@H](C)C(=O)OC
inactive: [1]

O=C(Nc1ccc(Br)cc1)c1cc(Br)cc(Br)c1O
active: [13] 0.391 µM | [14] 1.15 µM and 272 nM and 3.12 µM | [15] 1.12 µM and 641 nM and 1.79 µM | [16] 255 nM and 198 nM and 1.8 µM | [17] 1.33 µM and 417 nM and 2.76 µM | [18] 1.11 µM and 782 nM and 7.78 µM | [19] 9.14 µM | [20] 1.11 µM and 589 nM
inactive: [1] | [13] | [19] | [20]
